# About 83,000 compounds went through this panel and 20% of them were active in at least one assay; those are over-represented in the sample as a whole.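 Growth was measured after 48 h exposure to one concentration of compound in 96-well plates. Values under 10 count as active.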 Values without a mark were called inactive. Active and inactive are the calls of the source.
# Legend:
# Test in all cases: NCI-60 one-dose screen, 48 h (100 = growth as untreated, 0 = no growth, -100 = all killed)
# Settings in all cases: 10 µM
# SK-MEL-2 melanoma = system: SK-MEL-2 melanoma
# EKVX NSCLC = system: EKVX NSCLC
# SN12C renal = system: SN12C renal
# UO-31 renal = system: UO-31 renal
# TK-10 renal = system: TK-10 renal
# CAKI-1 renal = system: CAKI-1 renal
# A498 renal = system: A498 renal
# MOLT-4 leukemia = system: MOLT-4 leukemia
# ACHN renal = system: ACHN renal
# CCRF-CEM leukemia = system: CCRF-CEM leukemia
SMILES,growth (SK-MEL-2 melanoma),growth (EKVX NSCLC),growth (SN12C renal),growth (UO-31 renal),growth (TK-10 renal),growth (CAKI-1 renal),growth (A498 renal),growth (MOLT-4 leukemia),growth (ACHN renal),growth (CCRF-CEM leukemia)
CCCCCCCCCCCCCCCCCCCC(=O)NCCc1c[nH]c2ccc(OC(=O)NOCCOCCOCCOCCOCCOCCOCCOCCOCCOCCOCCOCCOCCOCCOCCOCCOCCOCCOCCOCCOCCOCCOC)cc12,-68.5% (active),35.6%,-17.4% (active),61.8%,51.2%,7.27% (active),63.1%,-11.7% (active),–,–
Cc1nn(-c2ccccc2)c2ncn(CC(=O)N/N=C/c3c[nH]c4ccccc34)c(=O)c12,86.3%,61.2%,89.7%,–,107%,71.9%,79.5%,55.8%,85.2%,85%
COc1cccc(-c2ccc(/C=N/NC(=O)c3[nH]c4ccc(Br)cc4c3-c3ccccc3)o2)c1,19.2%,50.1%,5.67% (active),39.2%,70.4%,26%,72.5%,1.31% (active),–,-5.45% (active)
COc1ccccc1[C@H]1C(C(=O)c2ccc(Cl)cc2)C2(N[C@@H]1c1ccccc1)C(=O)Nc1ccccc12 (stereo not given in full),-85.9% (active),3.23% (active),-89% (active),1.13% (active),8.59% (active),4.17% (active),-19.2% (active),-17.7% (active),–,4.07% (active)
O=C(CSc1nnc(-c2c[nH]c3ccccc23)n1-c1ccccc1)c1ccc(Br)cc1,-19.5% (active),10.8%,72.9%,26%,64.9%,44.3%,36%,92.2%,–,86.4%
COc1ccc(-c2cc(C(=O)N=Nc3c(O)[nH]c4ccc(Br)cc34)c3ccccc3n2)cc1,122%,44.4%,5.56% (active),43.2%,97.8%,57.1%,143%,4.15% (active),–,18.9%
OCCCNc1oc(-c2ccccc2)nc1[P+](c1ccccc1)(c1ccccc1)c1ccccc1,-34.1% (active),14.3%,-0.273% (active),69.8%,20.9%,58.6%,22.5%,6.77% (active),–,10.5%
CCCn1c(O)c(N=Nc2nc(-c3cc4ccccc4oc3=O)cs2)c2cc(Br)ccc21,102%,92.8%,95.2%,85.1%,125%,96.4%,130%,107%,–,98.9%
O=c1oc2ccc(-c3ccc(F)cc3F)cc2c(=O)n1-c1ccc(F)c(Cl)c1,-67.4% (active),-9.05% (active),-17% (active),-5.43% (active),11.9%,-20.4% (active),-20.8% (active),-30.7% (active),–,-5.97% (active)
Cc1ccc(C(=O)Nc2ccc(-n3c(C)nc4c(cnn4-c4ccccc4)c3=O)cc2)cc1,78.3%,30.5%,73.3%,–,82.3%,72.4%,87.3%,34.3%,61.8%,46.3%
O=C(CNc1nc(-c2ccccc2)cs1)Nc1ccccc1,-68.8% (active),-93.3% (active),-47.3% (active),17.9%,-79.4% (active),5.53% (active),-4.95% (active),-3.86% (active),–,14.9%
O=C1Nc2cc(Cl)ccc2/C1=C/c1cccc(OCc2ccc(Br)cc2F)c1,-20% (active),10.5%,17.6%,–,77.9%,26.9%,60%,0.0252% (active),30.8%,-15.9% (active)
O=C1Nc2ccc(F)cc2/C1=C/c1cccc(OCc2ccccc2)c1,-23.1% (active),18.4%,20.2%,–,70.9%,25.9%,80.2%,1.81% (active),22.4%,-4.49% (active)
O=C(c1ccc(Cl)cc1)C1[C@H](c2ccccc2Br)[C@@H](c2ccccc2)NC12C(=O)Nc1ccc(Cl)cc12 (stereo not given in full),13.8%,16.5%,-58.6% (active),16.5%,42.5%,8.98% (active),72.4%,18%,–,18.8%
CONC[C@]1(C)C=C2C(=O)[C@](C)(O)C3(CC3)C(C)=C2[C@H]1O,-100% (active),-45.3% (active),-6.45% (active),-24.8% (active),7.09% (active),-0.623% (active),-29.7% (active),-13.9% (active),–,4.58% (active)
O=C1Nc2ccc(Cl)cc2/C1=C/c1ccc(OCc2ccc(Br)cc2F)cc1,80%,41%,34.2%,–,18.6%,28.9%,4.76% (active),63.5%,3.32% (active),43.1%
COc1ccc(OC)c(-c2cc(-c3c[nH]c4ccccc34)nc(N)c2C#N)c1,-18.3% (active),13.7%,2.5% (active),-15.5% (active),37.4%,7.28% (active),2.72% (active),7.55% (active),–,8.99% (active)
COc1ccc(CN2[C@@H](C(=O)NCc3ccc(C(=O)NO)cc3)Cc3c([nH]c4ccccc34)[C@@H]2C)cc1,2.82% (active),11.9%,29.8%,36%,16.5%,39.5%,-5.13% (active),11.3%,–,15.8%
Cc1cccc(-c2nc(Nc3ccccc3C(=O)O)c3ccccc3n2)c1,66%,21%,40.7%,31%,85.8%,–,47.6%,34.3%,–,17.8%
O=c1[nH]c2ccccc2cc1CSc1ccc(Nc2nccc(-c3ccc(C(F)(F)F)cc3)n2)cc1,85.4%,7.65% (active),-19.7% (active),5.37% (active),-6.8% (active),12.7%,-50.2% (active),55.6%,–,75%
CN(C)c1nc(NCCNS(=O)(=O)c2ccc(C(=O)/C=C/c3ccccc3)cc2)nc(Nc2ccc(F)cc2)n1,81%,29.1%,-89% (active),18.2%,92.5%,38.1%,61.1%,8.21% (active),–,14.8%
Cc1cccc2cc(-c3cc(-c4ccccc4)nc(=O)[nH]3)c(Cl)nc12,102%,84.6%,84%,–,110%,87.2%,94.5%,61.3%,91.8%,8.46% (active)
COc1ccc2[nH]cc(/C=N/Nc3cccc(Cl)n3)c2c1,92%,44.2%,38.7%,33.5%,91.1%,46.7%,120%,14.8%,–,9.72% (active)
CN(C)c1ccc(/C=C/c2nc3ccccc3c(=O)n2CC(=O)Nc2ccccc2)cc1,71.4%,63.6%,39%,54.3%,95%,24.4%,70.5%,79.5%,–,90%
O=C(c1ccc([N+](=O)[O-])c([N+](=O)[O-])c1O)n1[nH]c(=O)c2ccccc2c1=O,76.1%,66.4%,70.2%,–,120%,82.4%,133%,36.3%,76.6%,30.5%
CN1CCc2c(sc3ncnc(N/N=C/c4cn(-c5ccccc5)nc4-c4ccc(Br)cc4)c23)C1,58.3%,20.5%,13.9%,–,92.3%,84.1%,94.8%,2.95% (active),65.6%,15.7%
O=C(CSc1ccc(-c2ccc(Cl)cc2)nn1)Nc1ccc(Cl)c(C(F)(F)F)c1,59.7%,44.3%,79.3%,–,66%,61.3%,89.9%,11%,79.3%,44.9%
CCCCOc1ccc(Nc2nc3ccccc3nc2Nc2ccc(OCCCC)cc2)cc1,99.5%,82.2%,95.9%,85.3%,91.9%,91.8%,105%,68.3%,–,69.1%
